Screening data: PubChem, National Center for Advancing Translational Sciences (NCATS)
Pf Dd2 inh = blocks in vitro growth of P. falciparum Dd2; P. falciparum Dd2 growth, SYBR Green, 72 h; Potency, µM (top dose mostly 28.9 µM), for inactives: top-dose activity, negative = inhibition, actives largely listed as inhibitors; actives 4.3% (n = 120,000); AID 1347417; active = well fitted inhibition curve with a large enough effect;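 note: plate controls were DMSO vehicle for no effect and reference drug for full effect; nearly all actives have a fitted effect of over 65% in size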
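Infected erythrocytes (Dd2, 0.3% parasitemia, 2.5% hematocrit final) are added to compound in RPMI-1640/Albumax II medium, grown 72 h at 37C in low oxygen, then lysed with saponin/Triton-X containing SYBR Green and read by fluorescence.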
The depositor's hits bear a star; i = inactive; [ ] = another dose, or the depositor's remark. Shown is part of a subset that was picked to be rich in hits. Potency is the fitted concentration of half-maximal effect.

SMILES	Pf Dd2 inh
COc1cccc(CN2CCCC(C(=O)NCc3ccccc3)CCNC(=O)CC2)c1 (stereo not drawn)	6.3µM*
CCO[C@H]1CN(Cc2cc3c(cc2OC)OCCCO3)C[C@@H]1O	-15%
COCCOCc1nc(C2CCN(C(=O)NCCc3ccccc3)CC2)no1	10%
Clc1ccc(CSc2nc(NCCc3ccccc3)c3ccccc3n2)cc1	10µM*
CCOc1ccc(CCNC(=O)c2ccc(C)c(-n3c(C)nc4cccnc43)c2)cc1OCC	-2%
COc1cc(CN2CCN(C)C(C(=O)O)C2)c(Cl)cc1OC(C)C (stereo not drawn)	8%
Fc1ccc(-c2cnc([C@@H]3COCCN3Cc3ccncc3)[nH]2)cc1	i
COc1cc(-c2nc(-c3cccc(Cl)c3)c(-c3ccccc3)[nH]2)cc(OC)c1OC	10µM*
O=C(c1cccc(F)c1)N1CCOC[C@H](Oc2ccc(C(F)(F)F)cn2)C1	-21%[44.1 µM]
COc1cccc(CN2C(=O)OC3(CCN(C(=O)CCc4cccnc4)CC3)C2(C)c2cccnc2)c1 (stereo not drawn)	i
COc1cc2c(cc1OC)C(COc1ccccc1OC)N(C(=O)COc1ccc(Cl)cc1)CC2 (stereo not drawn)	8.9µM*
Cn1cccc1C(=O)N[C@@H]1CN(c2ncccn2)C[C@H]1CO	i
Cc1ccccc1NC(=O)c1c(NC(=O)C(F)(F)F)sc2c1CCCCC2	10µM*
O=C(NC1CCCC1)N1CCCN(c2nc3ncccc3o2)CC1	14%[44.1 µM]
CCN1CCC(N(Cc2ccc3c(c2)OCO3)C(=O)Nc2cc(Cl)ccc2C(=O)OC)CC1	3.5µM*
c1cc(OC2CCCCC2)ncc1-c1noc([C@@H]2CCCN2C2CCOCC2)n1	11µM*
COc1ccc(OCC(=O)Nc2ccc3c(c2)nc(CCNC(=O)c2ccco2)n3C)cc1	-22%
CCCN1CCN(C(=O)c2ccc3c(c2)n(CC)c(=O)c2ccnn23)CC1	i
N#Cc1cccc(NC(=O)O[C@@H]2CO[C@H]3[C@@H]2OC[C@@H]3n2nnnc2-c2ccc(-c3ccccc3)cc2)c1	2%
O=C(Nc1cccn2nc(C3CCC3)nc12)c1ccccn1	-25%
COc1ccc(C(=O)N2CCC3(CC2)OCC(C(=O)N2CCOCC2)N3C(=O)c2ccccc2)cc1 (stereo not drawn)	11%
COc1cc(OC)c(NC(=O)N2CCc3cc(OC)c(OC)cc3C2CC(=O)O)cc1Cl (stereo not drawn)	9%
COc1ccc(C2=CC(c3cc(Br)ccc3F)n3c(nc4ccccc43)N2)cc1 (stereo not drawn)	-23%
Cc1ccc(C2=NC3(CCN(C(=O)c4cccc(N(C)C)c4)CC3)ON2)cc1	-8%
Oc1cccc(Nc2ncnc3sc4c(c23)CCCC4)c1	-28%
SMILES	Pf Dd2 inh
O=[S+]([O-])(Nc1cccnc1)c1ccc2c(c1)OCCN(Cc1ccccc1F)C2	-18%[44.1 µM]
Cc1c(-c2ccccc2)n(-c2ccccc2O)c2nc3c(c(=O)n(C)c(=O)n3C)n12	3.2µM*
CCCCNC(=O)c1nnn2c1COC(c1ccc(F)cc1)C2 (stereo not drawn)	-2%
O=C1Nc2ccc(-c3ccccc3)cc2C(=O)N2CCN(C(=O)c3ccccc3)C[C@H]12	-20%[44.1 µM]
Cc1ccc(C(=O)NC[C@H]2O[C@@H](CC(=O)N3CCN(c4ccccc4)CC3)[C@H](O)[C@@H]2O)cc1	28%
Cc1ccc(C(=O)N2CCCCC23Cc2ccccc2NC3=O)cc1 (stereo not drawn)	-4%[44.1 µM]
Cc1cccc(NC(=O)c2c(NC(=O)c3ccco3)sc3c2CCC(C)C3)c1 (stereo not drawn)	i
CCOC(=O)c1cnc2c(C(F)(F)F)cccc2c1Nc1cccc(C(=O)OC)c1	2.8µM*
COCC1CN(C)CC12CCN(Cc1ccc(OC)cc1)CC2 (stereo not drawn)	i
Cc1ccc(C(=O)N2CCCC(c3nc(CCOCC4CCCC4)no3)C2)cn1 (stereo not drawn)	-13%
C[C@H]1[C@@H]2[C@@H](O)C([C@H](C)C(=O)NC(C)(C)C)CC[C@@]2(C)CC[C@@H]1NC(=O)c1cccc(F)c1 (stereo partly drawn)	-5%
COc1ccc(C(=O)NC2CCN(c3cc(-c4cccs4)[nH]n3)CC2)cc1	-4%
COc1ccccc1NC(=O)N1CC[C@H]2CC(=O)N(CCc3cnc[nH]3)CC[C@H]2C1	-24%[44.1 µM]
CCn1ncc(N2CCCC(CC(=O)N(C)Cc3ccccc3)C2)cc1=O (stereo not drawn)	i
O=C(COc1ccccc1)N[C@@H]1C[C@H](Cn2cc(C3CC3)nn2)[C@@H](O)[C@H]1O	-7%[44.1 µM]
COc1ccccc1NC(=O)CSc1nnc(-c2cccc(Cl)c2)o1	10%
O=C1CC(c2ccccc2)N(Cc2ccncc2)CCCN(C(=O)CN2CCCC2=O)CCN1 (stereo not drawn)	i
CN1C[C@H](C(=O)Nc2ccncn2)C[C@H]1c1cccc(C(F)(F)F)c1	-5%[44.1 µM]
CCN(CC)S(=O)(=O)c1ccc(C(=O)NCCSc2c(-c3ccc(F)cc3)[nH]c3ccccc23)cc1	6.3µM*
Cc1ccc(NC(=O)C2CCN(S(=O)(=O)c3cccs3)CC2)cc1	-20%
COc1ccc(-n2nc(C3CCCN(C(=O)Cc4ccccn4)C3)[nH]c2=O)cc1 (stereo not drawn)	-19%
O=C(NCCN1CCOCC1)[C@H]1C[C@@H](O)[C@H](O)[C@@H]2N=C(Nc3ccc(-n4cccn4)cc3)S[C@@H]21	3%
Cc1ccc(Nc2c(-c3ccsc3)nc3cccc(C)n23)cc1	-1%
CCc1ccc(N2CC(c3noc(-c4ccco4)n3)CC2=O)cc1 (stereo not drawn)	46%
CC(C)NC(=O)N1CCC2(CC1)C(=O)NCN2C(=O)Cc1c[nH]c2ccccc12	8%
SMILES	Pf Dd2 inh
c1ccc(CN2CCNc3cc(-c4ccncc4)ncc3C2)cc1	-26%[44.1 µM]
CC1(C(=O)NC2CCCCC2)Cc2ccccc2C(=O)N1Cc1ccc(F)cc1 (stereo not drawn)	19%
O=C(Nc1ccc([C@@H](O)[C@H]2COCC(=O)N2Cc2ncc[nH]2)cc1)C1CC1	2%[44.1 µM]
Cc1cc(C)cc(-n2c(SCC(=O)NCc3ccc(F)cc3)nc3c([nH]c4ccccc43)c2=O)c1	11µM*
CN(Cc1ccsc1)C(=O)c1ccc(C#CC(C)(C)O)o1	-34%
COc1cc(OC)cc(-c2onc(C)c2C(=O)NCc2cccc(Cl)c2)c1	i
Cc1noc(-c2cn(C3CCN(C(=O)c4cccc(C#N)c4)CC3)nn2)n1	i
O=C(c1ccncc1)N1CC2CCC(C1)N2Cc1cccc(-c2ccsc2)c1	8%
CCC1=C(C(=O)OC)C(c2cccc(C)c2)N2C(CC(=O)Nc3ccc(OC)cc3)=CSC2=N1 (stereo not drawn)	3.2µM*
O=C(NC1CCC(O)CC1)c1ccc(-c2ncc3cnc(-c4ccccc4)cn23)cc1 (stereo not drawn)	-12%[44.1 µM]
CCOc1cccc(CN2C(=O)C3(CCOCC3)CC2c2nnnn2C(C)(C)C)c1 (stereo not drawn)	i
C=CCNC(=O)N1CCC(O)(c2csc(CN3CCN(c4ccccn4)CC3)n2)CC1	1%
CCc1noc(Cn2nc(-c3ccccc3)c3ccccc3c2=O)n1	-12%
O=c1cc(CNCc2nc(-c3ncccn3)no2)[nH]c2ccc(F)cc12	-26%
COC(=O)c1ccc2c(c1)nc1n2[C@@H](CNC2CCOCC2)COC1	-14%[44.1 µM]
COCCn1c(=O)[nH]c2cc(C(=O)NCc3ccccc3Cl)ccc2c1=O	-18%
Cc1noc2c(-c3cccnc3NCCCn3ccnc3)cc(-c3ccccc3)nc12	10µM*
Cc1cnc(C(=O)N2CCC3(CC2)CC(CO)N(C(=O)c2ccccc2)C3)cn1 (stereo not drawn)	-10%
